# The list is not random: actives were taken first. Their share in the collection is about 3.5%.
# GPR151 ag = activators of human GPR151. activation, % at 11.2 µM. 650,000 compounds, 1% hits. PathHunter beta-arrestin GPR151 cells, luminescence. AID 1508602; in the data active means activation above about 4.9%;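 further: 0% = median of compound wells and 100% = cells with positive control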
# TEAD-YAP inh = TEAD-YAP interaction inhibition. 640,000 compounds, 1.4% hits. AID 1259422. inhibition, % at 9.12 µM. HEK-TIYL cells, TEAD-Gal4/YAP UAS-luciferase luminescence; in the data active means inhibition above about 32%;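 further: 0% = median of test compound wells and 100% = reference inhibitor wells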
# MITF primary = human MITF inhibition, primary screen; AlphaScreen MITF homodimerization, bead proximity signal; inhibition, % at 2.6 µM; O75030; 650,000 compounds, 0.91% hits; in the data active means inhibition above about 50%;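 further: 0% = vehicle wells with protein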
# FBW7 act = activators of human E3 ligase FBW7; Q969H0; AlphaScreen FBW7–phospho-cyclin E peptide binding, activator screen; normalized activity (activation), % at 26.1 µM; 650,000 compounds, 0.13% hits; AID 1259310; in the data active means normalized activity above about 1.9%;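 further: purified mutant Fbw7 with reduced substrate affinity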
# GPR151 confirm = human GPR151 activation, confirmation screen. GPR151 PathHunter beta-arrestin cells, luminescence, 90 min; % of EA-reagent control over plate median. shares compounds with GPR151 ag. activation, % at 11.2 µM. 6,700 tested, under 10 active;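 active means mean percent activation across replicates above the confirmation screen cutoff of 4.91%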
# GPR119 counter = counter-screen for GPR151 activators: effect on human GPR119. activation, % at 11.2 µM. GPR119 PathHunter beta-arrestin cells, luminescence, 90 min; 0 = compound-well median, 100 = enzyme-acceptor control. shares compounds with GPR151 ag. 6,700 compounds, 0.3% hits. AID 1508611;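 active means mean percent activation in the counterscreen above 29.09%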;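 further: counterscreen on off-target GPR119 to flag nonselective hits from the GPR151 activator screen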
# Target sequence (Q8TDV5 whole entry, looked up): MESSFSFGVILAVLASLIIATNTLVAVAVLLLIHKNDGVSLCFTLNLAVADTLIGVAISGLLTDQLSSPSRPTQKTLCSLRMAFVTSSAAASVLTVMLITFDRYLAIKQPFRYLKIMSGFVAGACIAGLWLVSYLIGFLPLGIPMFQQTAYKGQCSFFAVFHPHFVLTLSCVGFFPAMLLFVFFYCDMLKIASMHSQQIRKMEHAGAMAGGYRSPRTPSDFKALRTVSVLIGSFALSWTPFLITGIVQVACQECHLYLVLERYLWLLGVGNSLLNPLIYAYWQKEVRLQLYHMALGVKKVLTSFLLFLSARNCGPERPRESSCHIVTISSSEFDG
# The depositor's hits bear a star; / = not tested or not shown; ! = not confirmed by another sample.
SMILES,GPR151 ag,TEAD-YAP inh,MITF primary,FBW7 act,GPR151 confirm,GPR119 counter
COc1cccc(/C=N/NC(=O)c2ccc(-n3c(C)ccc3C)cc2O)c1O,5.4*,-32,64*,-1,-1,-11
O=C(NC1CC1)c1cc(Sc2ccccc2Cl)nc2ccccc12,1,-1,14,0,/,/
COc1ccc(Cc2nnc(Nc3cc(Cl)ccc3C)[nH]c2=O)cc1,5.0*,-3,13,0,0,14
COc1cccc(CNC2CCCN(c3nc(C)c4cc(F)ccc4n3)CC2)c1 (stereo not drawn),2,0,4,0,/,/
CN1CCC(N(C)C(=O)c2cc3c(-c4ccccc4)nn(-c4ccccc4)c3s2)CC1,1,-13,6,0,/,/
CC(C)c1[nH]nc2c1C(C(C)C)C(C#N)=C(N)O2 (stereo not drawn),8.3*,0,3,0,1,-6
CCOC(=O)C1CCN(S(=O)(=O)c2cc(Cl)c(C)cc2OC)CC1,2,-16,-6,0,/,/
CNS(=O)(=O)c1cccc(C(=O)OCC(=O)C(C)(C)C)c1,7.1*,-3,-2,0,0,8
COc1cccc(-c2cc(C(=O)NCCCn3ccnc3)c3ccccc3n2)c1,7.2*,8,3,0,2,13
CNC(=S)N1CCC(C(=O)NC(c2cccc(OC)c2)c2ccccn2)CC1 (stereo not drawn),6.9*,-3,14,0,0,0
COc1cc(NC(=O)COc2ccc(C(C)C)cc2)cc(OC)c1,2,9,8,0,/,/
CC(C)(C)C(=O)OCN1c2nonc2N(COC(=O)C(C)(C)C)c2nonc21,7.9*,-1,-9,0,0,0
COc1ccc(CCN=C(N)NC(=O)Nc2ccc(Cl)cc2)cc1OC,0,-2,22,0,/,/
O=C(NCc1ccccn1)c1ccc(S(=O)(=O)N(Cc2ccco2)C2CC2)o1,3,-5,16,0,/,/
CC(=O)NS(=O)(=O)c1ccc(NC(=O)c2ccc(C(C)(C)C)cc2)cc1,1,3,4,0,/,/
COc1cccc(CN2C(=O)CN(C3CCC(C)CC3)C(=O)C2c2ccc(OC)c(OC)c2)c1 (stereo not drawn),1,2,-5,0,/,/
Cc1ccc(OCc2nn3c(-c4ccc(F)cc4)nnc3s2)cc1,2,-8,-5,0,/,/
Oc1[nH]c(=S)sc1/C=C1\C=Nc2ccc(Br)cc21,6.0*,-6,-9,0,0,6
CCOc1ccc(S(=O)(=O)N(CC(=O)NCCSc2ccccc2)c2ccccc2)cc1,5.7*,7,3,0,2,21
COc1ccc(N2C(=O)CC(N(CCc3ccc(OC)c(OC)c3)C(=O)c3ccccc3)C2=O)cc1 (stereo not drawn),5.2*,3,-11,0,0,-7
Cc1cc(Cl)ccc1OCCn1cncn1,0,0,-1,0,/,/
N#C/C(=C(/O)COc1ccc([N+](=O)[O-])cc1)c1nnc2n1CCCCC2,5.8*,-8,-3,0,0,-6
Cc1cc(Nc2cccc([N+](=O)[O-])c2)nc2cc(O)ccc12,-1,1,16,0,/,/
O=C(Nc1nc2c(s1)CCCC2)C1CN(c2nc3ccccc3s2)C1,9.8*,-17,3,0,0,-1
CCOc1ccc(N2CCn3c2nnc(C(=O)NCc2ccc(Cl)cc2)c3=O)cc1,5.0*,0,4,0,0,-11
SMILES,GPR151 ag,TEAD-YAP inh,MITF primary,FBW7 act,GPR151 confirm,GPR119 counter
CCOC(=O)/C(C#N)=C(\C)c1ccccc1,7.0*,-5,7,0,2,8
CN1C(=O)/C(=C2\SC(=S)N(c3ccc(CC(=O)O)cc3)C2=O)c2ccccc21,6.9*,3,11,0,0,0
COc1ccc(C(=O)Oc2c(Cl)cc(/C=C3\SC(N)=NC3=O)cc2OC)cc1,8.2*,-2,-13,0,1,16
Cc1ccc(C(=O)Nc2ccc(C(=O)CN3C(=O)CSC3=O)cc2)cc1,5.8*,-2,24,0,-1,-4
NCCNC(=O)/C(=N\O)c1ccccc1,0,15,4,0,/,/
O=C(Cc1cc(=O)[nH]c(=O)[nH]1)NCc1ccc2c(c1)OCO2,8.6*,2,10,0,0,5
O=C(CCCC(=O)N(CC(=O)NC1CCCCC1)Cc1ccccc1)Nc1ccccn1,0,6,13,0,/,/
CCC(=O)NC(=S)Nc1ccc(F)c([N+](=O)[O-])c1,0,3,2,0,/,/
Cc1nn(C)c(C)c1-c1cccc(C(N)=O)c1,0,0,-5,0,/,/
O=C(O)c1cc([N+](=O)[O-])cc([N+](=O)[O-])c1N1CCN(CCO)CC1,5.3*,8,17,0,1,8
Cc1ccc(C2=NS(=O)(=O)N(C)C(C(=O)NCc3ccccn3)=C2)cc1,6.9*,6,12,0,0,-9
CCOc1ncccc1C(=O)NC1(C)CCS(=O)(=O)C1 (stereo not drawn),6.2*,-1,-13,0,-1,-5
Cc1ccc(C(=O)O)cc1NC(=O)CSc1nncn1C,1,-7,1,0,/,/
O=C1CSc2ccc(C(=O)NCc3ccc4c(c3)OCO4)cc2N1,0,-5,-5,0,/,/
CCc1nnc(NC(=O)CN2CCC(O)(c3ccccc3OC)CC2)s1,6.5*,1,3,0,1,7
COc1ccccc1NCC(=O)N/N=C/c1ccccc1O,0,1,11,0,/,/
COc1ccccc1C(=O)Nc1cccc(N(C)C)c1,16*,-11,4,0,0,-9
COc1ccccc1-n1c(O)c(C=Nc2cccc(C)c2)c(=O)[nH]c1=S,5.1*,5,20,0,-1,0
CCc1c(C)nc2c(C(=O)NCCc3ccccc3)c[nH]n2c1=O,4,3,1,0,/,/
C=CCn1c(C)cc(C(=O)COc2ccc(C)nc2[N+](=O)[O-])c1C,2,30,-6,0,/,/
CC1(C)C(c2ccco2)=[N+]([O-])C2(CCCCCC2=O)N1O (stereo not drawn),7.7*,0,-2,0,0,14
CN1C(=O)/C(=C2\SC(=S)N(c3ccc(C(=O)O)cc3)C2=O)c2ccccc21,5.6*,7,21,0,1,16
CCOC(=O)N1CCN(C(=O)CN(c2ccccc2Br)S(C)(=O)=O)CC1,7.6*,2,14,0,1,-5

# Screens: PubChem BioAssay, The Scripps Research Institute Molecular Screening Center
